Inconclusive results are not listed. Calls of active or inactive are those of the source. The call rests on the fitted dose curve; in most records, active means well fitted inhibition curve with a large enough effect; inconclusive means small, poorly fitted or top-dose-only effect; inactive means no such curve, though single readings can be large or run the other way. Where a SMILES comes first, the peptide text is derived from it. Bridges are numbered along the chain shown (N, C = ends). [ ]: non-standard residue; d: D form. hArg = N=C(N)NCCCC[C@H](N)C(=O)O; Mpa = O=C(O)CCS
assay: S16 Schwann cell PMP22 intronic element firefly luciferase assay (AID 624032); details: S16 rat Schwann cells, PMP22 element FLuc, 24 h; series mostly up to 57.5 µM; activity change, negative = inhibition: at the top concentration; further: nearly all actives have a fitted effect of over 30% in size
Procedure, shortened: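 Rat S16 Schwann cells stably carrying a PMP22 intronic element-driven Fluc reporter were seeded overnight, then exposed to compounds for 24 h at 37 °C. Luminescence was normalized to PTC124 (positive control) and DMSO (0% activity).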

SMILES | activity change, negative = inhibition
NC(=O)CCCCC1CCSS1 (stereo not drawn) | 8.33% (inactive)
O=C(NCN1CCOCC1)c1cnccn1 | -16.5% (inactive)
COc1ccc(C(=O)NCc2ccc(OCCN(C)C)cc2)cc1OC | -6.08% (inactive)
O=c1[nH]cnc2nc[nH]c12 | -10.6% (inactive)
CNc1c2c(nn1C)CCCC2 | 6.69% (inactive)
CN(C(=O)c1c(O)c2ccccc2n(C)c1=O)c1ccccc1 | 18.1% (inactive)
NS(=O)(=O)c1cc2c(cc1C(F)(F)F)NCNS2(=O)=O | -2.27% [at 25.7 µM] (inactive)
CCCCCCCCCCC(CO)CCCCCCCC (stereo not drawn) | 6.06% (inactive)
CN1CCN(C(=O)C2CCCCC2)CC1 | 8.33% (inactive)
CC(=O)NCc1c(I)c(NC(C)=O)c(I)c(C(=O)O)c1I | 31.2% (inactive)
O=C(O)CNC(=O)c1ccccc1I | -12.6% (inactive)
C[N+](C)(C)CC[N+]1(C)Cc2c(Cl)c(Cl)c(Cl)c(Cl)c2C1 | -9.03% (inactive)
CC(C)CCOC(=O)c1ccc(N(C)C)cc1 | 209% (inactive)
Cc1ncc(CO)c(CN)c1O | -19.1% (inactive)
CC(C(=O)O)c1ccc2c(c1)Cc1cccnc1O2 (stereo not drawn) | -30.5% (inactive)
COC(=O)c1cccnc1 | 1.32% (inactive)
CC(=O)N[C@@H](Cc1ccc(O)cc1)C(=O)O | 14.9% (inactive)
NC(=O)NS(=O)(=O)c1ccc(N)cc1 | 18.1% (inactive)
O[C@@H]1CO[C@H]2[C@@H]1OC[C@@H]2O | -1.27% (inactive)

SMILES | activity change, negative = inhibition
Cc1c(NC(C)C)c(=O)n(-c2ccccc2)n1C | -2.17% (inactive)
Cc1c(C)c2c(c(C)c1OC(=O)c1cccnc1)CC[C@@](C)(CCC[C@H](C)CCC[C@H](C)CCCC(C)C)O2 | 18.4% (inactive)
C[C@H]1COc2c(C3(N)CC3)c(F)cc3c(=O)c(C(=O)O)cn1c23 | 5.43% (inactive)
CC(CN(C)C)C(C)(O)Cc1ccc(Cl)cc1 (stereo not drawn) | 2.43% (inactive)
COC(=O)c1ccccc1C(=O)c1ccc(OCCN2CCCCC2)cc1 | -24.1% (inactive)
Cc1cc(C)c(NC(=O)CN(CC(=O)O)CC(=O)O)c(C)c1Br | -3.15% (inactive)
Nc1ccncc1N | -0.663% (inactive)
O=C(NCCCN1CCOCC1)c1ccc(Cl)cc1 | 22.2% (inactive)
Cc1cc(NC(=O)C2=C(O)c3ccccc3S(=O)(=O)N2C)no1 | 10.3% (inactive)
Nc1c2c(nc3c1CCC3)CCCC2 | -4.05% (inactive)
O=C(O)c1ccccc1OP(=O)(O)O | 40% (inactive)
NC(=O)[C@@H]1CSSCCC(=O)N[C@@H](CCCCN=C(N)N)C(=O)NCC(=O)N[C@@H](CC(=O)O)C(=O)N[C@@H](Cc2c[nH]c3ccccc23)C(=O)N2CCC[C@H]2C(=O)N1 ([Mpa][hArg]GDWPC-NH2; disulfide 1-7) | 20.8% (inactive)
Cc1cccc(C)c1NC(=O)CC12CCCN1CCC2 | 2.81% (inactive)
CCCCCC(C)N (stereo not drawn) | -7.89% (inactive)
Cc1c(NC(=O)c2cccnc2)c(=O)n(-c2ccccc2)n1C | -0.447% [at 25.7 µM] (inactive)
O=C(/C=C/c1ccccc1)OCc1ccccc1 | -11.3% (inactive)
CN1C[C@@H]2C[C@H]1CN2c1cc2c(cc1F)c(=O)c(C(=O)O)cn2C1CC1 | -5.86% (inactive)
O=C(O)COC(=O)Cc1ccccc1Nc1c(Cl)cccc1Cl | 2.64% [at 25.7 µM] (inactive)
COc1nccnc1NS(=O)(=O)c1ccc(N)cc1 | -5.75% (inactive)

— PubChem BioAssay (NCATS)
